The text below walks through data of the supplement of paper PMC10811239.

One assay concerns LEGO organoid PT (PTEN-/-; TP53-/-). Nature of the assay: bioluminescence (viable cell) signal fold change after vs before treatment, normalised to DMSO (ratio); higher = more tumour cell growth / less inhibition. The settings on record: 10 µM; treatment time 6 days. Here is the method: (§1)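 Luc2-labelled iPSC-derived glioblastoma-like organoids (LEGOs, genotypes PT = PTEN-/-;TP53-/-, PTCC = plus CDKN2A/B-/-, PTN = plus NF1-/-) were treated with 10 uM drug for 6 days (applied every other day) at 37 C. Bioluminescence imaging was done before treatment and 2 days after the last dose. BLI signals were normalised to the DMSO control on the same day and then to the pre-treatment signal (N=3).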
As to `O=C1Nc2ccc(Cl)cc2[C@@](C#CC2CC2)(C(F)(F)F)O1` [Efavirenz], the bioluminescence came to 0.965.
With `C[C@@H](O[C@H]1OCCN(Cc2nc(=O)[nH][nH]2)[C@H]1c1ccc(F)cc1)c1cc(C(F)(F)F)cc(C(F)(F)F)c1` [Aprepitant], the bioluminescence amounted to 0.86.
Turning to `Clc1ccc2c(c1)C(N1CCNCC1)=Nc1ccccc1O2` [Amoxapine], the bioluminescence stood at 0.902.
As for `CC(=O)O.Cc1c(-c2ccc(O)cc2)n(Cc2ccc(OCCN3CCCCCC3)cc2)c2ccc(O)cc12` [Bazedoxifene acetate], the bioluminescence was 0.897.
Still for that read-out and setting: to `CNCCCC1c2ccccc2C=Cc2ccccc21.Cl` [Protriptyline hydrochloride] belongs 0.749; to `FC(F)(F)c1ccc(CNc2ccc(Cc3c[nH]c4ncc(Cl)cc34)cn2)cn1` [Pexidartinib], 0.7; to `CSc1ccc2c(c1)N(CCC1CCCCN1C)c1ccccc1S2.Cl` (centres undefined) [Thioridazine hydrochloride], 0.68.
Turning to `Cc1ncc([N+](=O)[O-])n1CCO` [Metronidazole], the bioluminescence turned out to be 0.839.
Take `O=C([O-])CCCc1ccccc1.[Na+]` [Sodium Phenylbutyrate]: the bioluminescence worked out at 1.37.
The same measure, in the same setting: to `CCCCCOC(=O)Nc1nc(=O)n([C@@H]2O[C@H](C)[C@@H](O)[C@H]2O)cc1F` [Capecitabine] belongs 2.21.
For the compound `O.O.O.O.[Li][O]C(=O)CC(O)(CC(=O)[O][Li])C(=O)[O][Li]` [Lithium citrate tetrahydrate], the bioluminescence came out at 1.01.
As for `Cc1[nH]c(=O)c(C#N)cc1-c1ccncc1` [Milrinone], the bioluminescence stood at 1.11.
Still for that read-out and setting: to `O=C(CCCN1CCC(O)(c2ccc(Cl)cc2)CC1)c1ccc(F)cc1` [Haloperidol] belongs 0.925; to `CC(C)Nc1cccnc1N1CCN(C(=O)c2cc3cc(NS(C)(=O)=O)ccc3[nH]2)CC1.CS(=O)(=O)O` [Delavirdine mesylate], 0.826; to `CN[C@H]1CC[C@@H](c2ccc(Cl)c(Cl)c2)c2ccccc21.Cl` [Sertraline hydrochloride], 0.66.
Turning to `N[C@@H](CC(=O)O)C(=O)O` [L-Aspartic acid], the bioluminescence is 0.844.
Take `Cc1ccc(Nc2nccc(N(C)c3ccc4c(C)n(C)nc4c3)n2)cc1S(N)(=O)=O` [Pazopanib]: the bioluminescence was 0.948.
Consider `Nc1ncn([C@H]2C[C@H](O)[C@@H](CO)O2)c(=O)n1` [Decitabine], for which the bioluminescence came out at 1.2.
As for `Cc1ccnc2c1NC(=O)c1cccnc1N2C1CC1` [Nevirapine], the bioluminescence came out at 2.15.
In the case of `CO[C@H]1C(=O)[C@]2(C)[C@@H](OC)C[C@H]3OC[C@@]3(OC(C)=O)[C@H]2[C@H](OC(=O)c2ccccc2)[C@]2(O)C[C@H](OC(=O)[C@H](O)[C@@H](NC(=O)OC(C)(C)C)c3ccccc3)C(C)=C1C2(C)C` [Cabazitaxel], the bioluminescence is 1.15.
As to `Nc1nc(=O)n([C@@H]2CS[C@H](CO)O2)cc1F` [Emtricitabine], the bioluminescence worked out at 0.905.
As for `C=CC(=O)N1CCC[C@@H](n2nc(-c3ccc(Oc4ccccc4)cc3)c3c(N)ncnc32)C1` [Ibrutinib], the bioluminescence was found to be 0.73.
On the same count and under the same terms, the figure for `NC(CO)(CO)CO.O=C(c1ccccc1)c1ccc2n1CCC2C(=O)O` (centres undefined) [Ketorolac tromethamine salt] is 1.75; for `CC(=O)N[C@@H](CS)C(=O)O` [Acetylcysteine] it is 1.23; for `COc1cc2c(Nc3ccc(Br)cc3F)ncnc2cc1OCC1CCN(C)CC1` [Vandetanib] it is 1.32.
Take `CO[C@H]1/C=C/O[C@@]2(C)Oc3c(C)c(O)c4c(O)c(c(/C=N/N5CCN(C6CCCC6)CC5)c(O)c4c3C2=O)NC(=O)/C(C)=C\C=C\[C@H](C)[C@H](O)[C@@H](C)[C@@H](O)[C@@H](C)[C@H](OC(C)=O)[C@@H]1C` [Rifapentine]: the bioluminescence worked out at 3.28.

The subject of a further assay is LEGO organoid PTCC (PTEN-/-; TP53-/-; CDKN2A-/-; CDKN2B-/-). Described as above. The note with it: 10 µM; treatment time 6 days. The protocol:
as §1
Turning to `NCC[C@H](O)C(=O)N[C@@H]1C[C@H](N)[C@@H](O[C@H]2O[C@H](CN)[C@@H](O)[C@H](O)[C@H]2O)[C@H](O)[C@H]1O[C@H]1O[C@H](CO)[C@@H](O)[C@H](N)[C@H]1O.O=S(=O)(O)O.O=S(=O)(O)O` [Amikacin disulfate], the bioluminescence came out at 1.21.
The same measure, in the same setting: to `Cl.Clc1cccc(Cl)c1NC1=NCCN1` [Clonidine hydrochloride] belongs 1.29; to `C[C@H](C(=O)O)c1cccc(C(=O)c2ccccc2)c1` [(S)-(+)-Ketoprofen], 1.1; to `CNCCCN1c2ccccc2CCc2ccccc21.Cl` [Desipramine hydrochloride], 0.744.
The same measure, in the same setting: to `CN(C/C=C/C#CC(C)(C)C)Cc1cccc2ccccc12` [Terbinafine] belongs 1.04; to `Cc1nc2n(c(=O)c1CCN1CCC(c3noc4cc(F)ccc34)CC1)CCCC2O` (centres undefined) [Paliperidone], 0.722.
As for `C[C@@H]1CCN(C(=O)CC#N)C[C@@H]1N(C)c1ncnc2[nH]ccc12` [Tofacitinib], the bioluminescence worked out at 1.34.
On the same count and under the same terms, to `O=C1CCC(N2C(=O)c3ccccc3C2=O)C(=O)N1` (centres undefined) [Thalidomide] belongs 0.79.
With `Cl.OC(CCN1CCCC1)(c1ccccc1)C1CCCCC1` (centres undefined) [Procyclidine hydrochloride], the bioluminescence came out at 0.919.
Regarding `C[C@]12CC[C@@H]3c4ccc(O)cc4CC[C@H]3[C@@H]1CC[C@@H]2O` [Estradiol], the bioluminescence amounted to 0.435.
Turning to `Nc1nc2c(ncn2COC(CO)CO)c(=O)[nH]1` [Ganciclovir], the bioluminescence was determined as 1.62.
Turning to `NC(=O)c1cnccn1` [Pyrazinamide], the bioluminescence was 1.24.
Take `O=C1Nc2ccc(Cl)cc2[C@@](C#CC2CC2)(C(F)(F)F)O1` [Efavirenz]: the bioluminescence stood at 1.96.
`C[C@@H](O[C@H]1OCCN(Cc2nc(=O)[nH][nH]2)[C@H]1c1ccc(F)cc1)c1cc(C(F)(F)F)cc(C(F)(F)F)c1` [Aprepitant]: the bioluminescence turned out to be 0.644.
As to `Clc1ccc2c(c1)C(N1CCNCC1)=Nc1ccccc1O2` [Amoxapine], the bioluminescence came out at 1.25.
For `CC(=O)O.Cc1c(-c2ccc(O)cc2)n(Cc2ccc(OCCN3CCCCCC3)cc2)c2ccc(O)cc12` [Bazedoxifene acetate], the bioluminescence was 1.37.
As for `CNCCCC1c2ccccc2C=Cc2ccccc21.Cl` [Protriptyline hydrochloride], the bioluminescence turned out to be 0.571.
For `FC(F)(F)c1ccc(CNc2ccc(Cc3c[nH]c4ncc(Cl)cc34)cn2)cn1` [Pexidartinib], the bioluminescence amounted to 3.05.
Still for that read-out and setting: to `CSc1ccc2c(c1)N(CCC1CCCCN1C)c1ccccc1S2.Cl` (centres undefined) [Thioridazine hydrochloride] belongs 0.704; to `Cc1ncc([N+](=O)[O-])n1CCO` [Metronidazole], 0.966; to `O=C([O-])CCCc1ccccc1.[Na+]` [Sodium Phenylbutyrate], 0.911.
On the same count and under the same terms, the figure for `CCCCCOC(=O)Nc1nc(=O)n([C@@H]2O[C@H](C)[C@@H](O)[C@H]2O)cc1F` [Capecitabine] is 1.71.
On to `O.O.O.O.[Li][O]C(=O)CC(O)(CC(=O)[O][Li])C(=O)[O][Li]` [Lithium citrate tetrahydrate], for which the bioluminescence amounted to 0.787.
Take `Cc1[nH]c(=O)c(C#N)cc1-c1ccncc1` [Milrinone]: the bioluminescence came out at 1.63.
As to `O=C(CCCN1CCC(O)(c2ccc(Cl)cc2)CC1)c1ccc(F)cc1` [Haloperidol], the bioluminescence is 0.956.
For `CC(C)Nc1cccnc1N1CCN(C(=O)c2cc3cc(NS(C)(=O)=O)ccc3[nH]2)CC1.CS(=O)(=O)O` [Delavirdine mesylate], the bioluminescence is 0.912.
With `CN[C@H]1CC[C@@H](c2ccc(Cl)c(Cl)c2)c2ccccc21.Cl` [Sertraline hydrochloride], the bioluminescence was found to be 0.888.
`N[C@@H](CC(=O)O)C(=O)O` [L-Aspartic acid]: the bioluminescence is 1.1.
For the compound `Cc1ccc(Nc2nccc(N(C)c3ccc4c(C)n(C)nc4c3)n2)cc1S(N)(=O)=O` [Pazopanib], the bioluminescence came out at 0.395.
Same read-out and setting: to `Nc1ncn([C@H]2C[C@H](O)[C@@H](CO)O2)c(=O)n1` [Decitabine] belongs 1.67.
As to `Cc1ccnc2c1NC(=O)c1cccnc1N2C1CC1` [Nevirapine], the bioluminescence turned out to be 0.901.
With `CO[C@H]1C(=O)[C@]2(C)[C@@H](OC)C[C@H]3OC[C@@]3(OC(C)=O)[C@H]2[C@H](OC(=O)c2ccccc2)[C@]2(O)C[C@H](OC(=O)[C@H](O)[C@@H](NC(=O)OC(C)(C)C)c3ccccc3)C(C)=C1C2(C)C` [Cabazitaxel], the bioluminescence came to 7.3.
With `Nc1nc(=O)n([C@@H]2CS[C@H](CO)O2)cc1F` [Emtricitabine], the bioluminescence came to 0.872.
As for `C=CC(=O)N1CCC[C@@H](n2nc(-c3ccc(Oc4ccccc4)cc3)c3c(N)ncnc32)C1` [Ibrutinib], the bioluminescence came out at 1.87.
Consider `NC(CO)(CO)CO.O=C(c1ccccc1)c1ccc2n1CCC2C(=O)O` (centres undefined) [Ketorolac tromethamine salt], for which the bioluminescence turned out to be 1.57.
With `CC(=O)N[C@@H](CS)C(=O)O` [Acetylcysteine], the bioluminescence amounted to 1.21.
On to `COc1cc2c(Nc3ccc(Br)cc3F)ncnc2cc1OCC1CCN(C)CC1` [Vandetanib], for which the bioluminescence came to 0.918.
Consider `CO[C@H]1/C=C/O[C@@]2(C)Oc3c(C)c(O)c4c(O)c(c(/C=N/N5CCN(C6CCCC6)CC5)c(O)c4c3C2=O)NC(=O)/C(C)=C\C=C\[C@H](C)[C@H](O)[C@@H](C)[C@@H](O)[C@@H](C)[C@H](OC(C)=O)[C@@H]1C` [Rifapentine], for which the bioluminescence amounted to 0.434.
